Test results as given in PubChem BioAssay.
Values joined by “and” are separate entries in the source; they are usually repeats but may differ in a detail not shown here. Equal values may be shown once. Active and inactive are the calls of the source.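 The calls were made as follows, unless noted: active = normalized viability below 100% at a tested concentration; inactive = the rest.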

Legend:
F380Y = experiment: modulators of BK channel variants, profiling panel, selectivity assay, cell-based, U2OS BacMam, thallium flux, beta subunits (AID 1259406;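 active = thallium flux through the channel raised or lowered by more than 3 SD from vehicle-only wells, actives on both sides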;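 also: initial slope of Thallos dye fluorescence rise after thallium is added; log ratio against the mean of 0.3% DMSO vehicle wells on the same plate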); conditions: at 30 µM
F380Y/beta1 = experiment: as above; conditions: at 30 µM
F380Y/beta2Delta = experiment: as above; conditions: at 30 µM
F380Y/beta4 = experiment: as above; conditions: at 30 µM
[1] = molecular target: Calcium-activated potassium channel subunit alpha-1 (Homo sapiens) + Leucine-rich repeat-containing protein 26 (Homo sapiens) (UniProt Q12791+Q2I0M4); experiment: as above; conditions: F380Y/Slo1WT/gamma1, at 30 µM
Calcium-activated potassium channel subunit alpha-1 (Homo sapiens) + Leucine-rich repeat-containing protein 26 (Homo sapiens), sequence (Q2I0M4 whole entry, looked up, one chain of several): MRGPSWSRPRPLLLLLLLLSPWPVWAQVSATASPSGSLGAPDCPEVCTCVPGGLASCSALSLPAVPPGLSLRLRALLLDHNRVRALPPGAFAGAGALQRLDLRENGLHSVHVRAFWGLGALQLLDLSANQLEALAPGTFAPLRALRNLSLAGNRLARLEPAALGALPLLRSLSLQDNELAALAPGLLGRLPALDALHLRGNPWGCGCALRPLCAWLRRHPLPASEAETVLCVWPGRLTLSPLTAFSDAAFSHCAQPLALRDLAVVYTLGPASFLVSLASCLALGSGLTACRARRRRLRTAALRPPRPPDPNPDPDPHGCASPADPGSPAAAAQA

R275C = experiment: as above; conditions: at 30 µM
R275C/beta1 = experiment: as above; conditions: at 30 µM
R275C/beta2Delta = experiment: as above; conditions: at 30 µM
R275C/beta4 = experiment: as above; conditions: at 30 µM
R275C/Slo1WT/beta2 = experiment: as above; conditions: at 30 µM
[2] = liver-stage malaria parasite growth inhibition, primary screen, cell-based, HepG2, luciferase luminescence, HepG2 viability (AID 624349; in the data active = parasite load remaining mostly below about 12%, no sharp cut-off; inactive = mostly above about 10%;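 also: 100% = mean of DMSO negative control wells on the same plate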); conditions: P. berghei liver stage in HepG2, luciferase luminescence, concentration not given here; parasite load remaining: stronger effect = lower value; viability: measured here: HepG2 viability without parasites
[3] = Cy5 fluorescence interference with SSB-bound oligo, artefact control for HCV NS3 helicase inhibitor project, biochemical, NIH Clinical Collection, E. coli SSB (AID 743268; call rule not given here)
[4] = tested on: Hepatitis C virus NS3 helicase; experiment: HCV NS3 helicase inhibitors, primary screen, biochemical, fluorescence polarization, NIH Clinical Collection (AID 743270; call rule not given here); conditions: NS3 helicase binding to Cy5-dT15 DNA, stronger effect = higher value, concentration not given here
[5] = molecular target: Single-stranded DNA-binding protein (Escherichia coli (strain K12)) (UniProt P0AGE0); experiment: E. coli SSB displacement from DNA, counter-screen for HCV NS3 helicase inhibitor project, biochemical, fluorescence polarization, NIH Clinical Collection (AID 743271; in the data active = inhibition above about 28%); conditions: stronger effect = higher value, concentration not given here
[6] = fluorescence interference in NS3h assay format, artefact control for HCV NS3 helicase inhibitor project, biochemical, NIH Clinical Collection (AID 743272; call rule not given here;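 also: HCV NS3 helicase with a Cy5 labelled single stranded DNA probe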); conditions: fluorescence interference counterscreen, stronger effect = lower value
[7] = modulation of C. elegans fzo-1 (AID 1259413; call rule not given here;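 also: fzo-1 mutant C. elegans worms in liquid wells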); conditions: C. elegans fzo-1 modulator screen, mean read-out; stronger effect = higher value
[8] = survival rescue of mitochondrial mutant cells in low glucose, primary screen, MELAS cybrids, Rieske KO mouse fibroblasts, CellTiter-Glo (AID 1508586;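 active = mean z-score across replicates of 1.96 or higher in either the MELAS or the Rieske mutant cell line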;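 also: z relative to plate mean and SD of compound and empty wells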)
[9] = ovarian cancer cell viability with rucaparib, profiling panel, oncology-focused library, rucaparib conditional (AID 1508598); conditions: patient-derived ovarian cancer cells, CellTiter-Glo viability, 144 h, stronger effect = lower value
[10] = viability rescue of complex I mutant cybrids, primary screen, cell-based, galactose medium, ATP luminescence (AID 1645843;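 active = z-score of at least 1.8 in each of two replicates, scored against plate mean and spread of sample wells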;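 also: positive z means more ATP and so rescue of galactose-driven cybrid death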); conditions: complex I mutant cybrid cells, 72 h, stronger effect = higher value

CCOC(=O)c1cnn(C(=O)c2ccc(-n3c(C)ccc3C)cc2)c1N
inactive: log fold change Tl+ flux (F380Y) -0.0269 | log fold change Tl+ flux (F380Y/beta1) -0.0106 | log fold change Tl+ flux (F380Y/beta2Delta) -0.0157 | log fold change Tl+ flux (F380Y/beta4) -0.067 | log fold change Tl+ flux [1] 0.00537 | log fold change Tl+ flux (R275C) -0.0135 | log fold change Tl+ flux (R275C/beta1) -0.0219 | log fold change Tl+ flux (R275C/beta2Delta) 0.0233 | log fold change Tl+ flux (R275C/beta4) -0.00435 | log fold change Tl+ flux (R275C/Slo1WT/beta2) 0.0525

O=C1CN2Cc3c(ccc(Cl)c3Cl)N=C2N1
-0.321 and 0.64 and -0.821: z-score ([8]; Rieske KO mouse fibroblast survival, CellTiter-Glo 72 h)
inactive: parasite load remaining [2] 45.6% and 99.2% and 57.7% | fluorescence ratio [3] 1.06 | inhibition [4] -12.3% | inhibition [5] -7.03% | fluorescence ratio [6] 1.02 | mean signal [7] 210 | z-score ([8]; MELAS cybrid survival, CellTiter-Glo 48 h, stronger effect = higher value) -0.241 and 0.475 and -0.0504 | viability ([9]; at 0.000305 µM, OCI-C5x cells, with rucaparib 10 µM, 100% = cells with rucaparib alone) 111% | viability ([9]; at 0.000305 µM, OCI-C5x cells, without rucaparib) 124% | viability ([9]; at 0.00122 µM, OCI-C5x cells, with rucaparib 10 µM, 100% = cells with rucaparib alone) 113% | viability ([9]; at 0.00122 µM, OCI-C5x cells, without rucaparib) 126% | viability ([9]; at 0.00122 µM, OCI-P5x cells, with rucaparib 20 µM, 100% = cells with rucaparib alone) 100% | viability ([9]; at 0.00122 µM, OCI-P5x cells, without rucaparib) 107% | viability ([9]; at 0.00488 µM, OCI-C5x cells, with rucaparib 10 µM, 100% = cells with rucaparib alone) 115% | viability ([9]; at 0.00488 µM, OCI-C5x cells, without rucaparib) 121% | viability ([9]; at 0.00488 µM, OCI-P5x cells, with rucaparib 20 µM, 100% = cells with rucaparib alone) 106% | viability ([9]; at 0.00488 µM, OCI-P5x cells, without rucaparib) 105% | viability ([9]; at 0.0195 µM, OCI-C5x cells, with rucaparib 10 µM, 100% = cells with rucaparib alone) 111% | viability ([9]; at 0.0195 µM, OCI-C5x cells, without rucaparib) 115% | viability ([9]; at 0.0195 µM, OCI-P5x cells, without rucaparib) 103% | viability ([9]; at 0.0781 µM, OCI-C5x cells, with rucaparib 10 µM, 100% = cells with rucaparib alone) 109% | viability ([9]; at 0.0781 µM, OCI-C5x cells, without rucaparib) 107% | viability ([9]; at 0.0781 µM, OCI-P5x cells, without rucaparib) 101% | viability ([9]; at 0.313 µM, OCI-C5x cells, with rucaparib 10 µM, 100% = cells with rucaparib alone) 125% | viability ([9]; at 0.313 µM, OCI-C5x cells, without rucaparib) 118% | viability ([9]; at 1.25 µM, OCI-C5x cells, with rucaparib 10 µM, 100% = cells with rucaparib alone) 123% | viability ([9]; at 1.25 µM, OCI-C5x cells, without rucaparib) 107% | viability ([9]; at 5 µM, OCI-C5x cells, with rucaparib 10 µM, 100% = cells with rucaparib alone) 122% | viability ([9]; at 5 µM, OCI-C5x cells, without rucaparib) 116% | z-score [10] 0.465 and 0.535 | log fold change Tl+ flux (F380Y) -0.00116 | log fold change Tl+ flux (F380Y/beta1) 0.0415 | log fold change Tl+ flux (F380Y/beta2Delta) 0.0342 | log fold change Tl+ flux (F380Y/beta4) 0.00749 | log fold change Tl+ flux [1] -0.00535 | log fold change Tl+ flux (R275C) -0.0701 | log fold change Tl+ flux (R275C/beta1) -0.00554 | log fold change Tl+ flux (R275C/beta2Delta) -0.00347 | log fold change Tl+ flux (R275C/beta4) -0.00682 | log fold change Tl+ flux (R275C/Slo1WT/beta2) -0.00842
99.2% and 69.6% and 96.5%: viability [2]
active: viability ([9]; at 0.000305 µM, OCI-P5x cells, with rucaparib 20 µM, 100% = cells with rucaparib alone) 98.8% | viability ([9]; at 0.000305 µM, OCI-P5x cells, without rucaparib) 72% | viability ([9]; at 0.0195 µM, OCI-P5x cells, with rucaparib 20 µM, 100% = cells with rucaparib alone) 99.6% | viability ([9]; at 0.0781 µM, OCI-P5x cells, with rucaparib 20 µM, 100% = cells with rucaparib alone) 94% | viability ([9]; at 0.313 µM, OCI-P5x cells, with rucaparib 20 µM, 100% = cells with rucaparib alone) 90.5% | viability ([9]; at 0.313 µM, OCI-P5x cells, without rucaparib) 92.4% | viability ([9]; at 1.25 µM, OCI-P5x cells, with rucaparib 20 µM, 100% = cells with rucaparib alone) 88.3% | viability ([9]; at 1.25 µM, OCI-P5x cells, without rucaparib) 92.2% | viability ([9]; at 5 µM, OCI-P5x cells, with rucaparib 20 µM, 100% = cells with rucaparib alone) 83.7% | viability ([9]; at 5 µM, OCI-P5x cells, without rucaparib) 85.5%
